Eleven molecules from the supplement of paper PMC9135407 can be followed below.

Structures can show the parent of a compound that is named as a salt. Values without a mark were called inactive.

This test relates to primary human hepatic stellate cells (donor 1). In words: COL1A1 mRNA fold change vs DMSO (normalised to PSMB2); higher = more COL1A1 expression, active = hit call of the paper. The note with it: 48 h. As to the method: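 Secondary qRT-PCR screen in primary human HSCs (donor 1), 384-well plates, with compounds dispensed in quadruplicate and incubated for 48 h. Cells-to-CT lysates were used for multiplexed TaqMan qPCR of ACTA2 or COL1A1 with PSMB2 as reference. Fold changes versus DMSO come from a linear model (Ct_gene ~ Ct_PSMB2 + plate + chemical). A hit is defined as COL1A1 and ACTA2 FC <0.5 (FDR <0.05) with PSMB2 between 0.2 and 2.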
For the molecule `CCN(CC)CCCCNc1ncc2cc(-c3c(Cl)cccc3Cl)c(NC(=O)NC(C)(C)C)nc2n1` (33.3333 µM), the “COL1A1 mRNA fold change” value is 0.425 (active).

Take `Cc1nc2ccc(-n3ncc(C(=O)c4cc5ccccc5[nH]4)c3N)cc2[nH]1` (33.3333 µM): the “COL1A1 mRNA fold change” value was 0.562.

On to `CN(C)Cc1c(C(=O)NCCOc2ccc(C(=O)NO)cc2)oc2ccccc12` (33.3333 µM), for which the “COL1A1 mRNA fold change” value was 0.0321 (active).

For `C[C@@H](CN1CCC(n2c(=O)[nH]c3cc(Cl)ccc32)CC1)NC(=O)c1ccc2ccccc2c1` (33.3333 µM), the “COL1A1 mRNA fold change” value is 0.19.

As for `Cc1ccc(-c2ccc3c(ccc4sc5c(c43)NC[C@@H](C)NC5=O)n2)cn1` (33.3333 µM), the “COL1A1 mRNA fold change” value was 1.21.

On to `CCc1cc2c(cc1CC)CC(NC[C@H](O)c1ccc(O)c3[nH]c(=O)ccc13)C2` [Indacaterol Maleate] (33.3333 µM), for which the “COL1A1 mRNA fold change” value was 0.0797 (active).

`C#C[C@]1(O)CC[C@H]2[C@@H]3CCC4=Cc5oncc5C[C@]4(C)[C@H]3CC[C@@]21C` [Danazol] (33.3333 µM): the “COL1A1 mRNA fold change” value was 0.0336 (active).

Take `COc1ccc(NS(=O)(=O)c2sc3ccc(Cl)cc3c2C)cc1N1CCNCC1` (33.3333 µM): the “COL1A1 mRNA fold change” value is 0.0858 (active).

For the molecule `O=C1NC(=O)/C(=C/c2ccc(-c3ccc(F)cc3O)o2)S1` (33.3333 µM), the “COL1A1 mRNA fold change” value is 0.115.

As to `c1cc(OCCN2CCCCC2)cc(-c2n[nH]c3ccc(-c4nnc[nH]4)cc23)c1` (33.3333 µM), the “COL1A1 mRNA fold change” value was 0.105 (active).

Consider `CCCCc1oc2ccccc2c1C(=O)c1cc(I)c(OCCN(CC)CC)c(I)c1` (33.3333 µM), for which the “COL1A1 mRNA fold change” value is 0.057 (active).
